Screens deposited in PubChem by National Center for Advancing Translational Sciences (NCATS).
Shown are actives, neighbours in structure and some others; about 3.8% of the full set was active somewhere.
ATXN viability = reduces viability in counter-screen for ATXN expression inhibitors; S2 cells (HEK-293 line with an ATXN2-luciferase reporter) viability, CellTiter-Fluor protease fluorescence, 24 h; Potency, µM (doses to about 56.7 µM), usual class: cytotoxic; 0.49% of 400,000 active; AID 651635; further: nearly all actives have a fitted effect of over 40% in size
HepG2 tox = HepG2 cytotoxicity, counter-screen for TGF-b inhibitors. HepG2 CAGA-GFP viability, ATP luminescence, 18 h. Potency, µM (titrated, usually from 46.1 µM), inactives show top-dose activity change, negative = cytotoxicity, actives largely listed as cytotoxic. 0.76% of 410,000 active. AID 588856
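CellTiter-Glo luminescence gave cytotoxicity after 18 hours at 37 degrees C. The cells were HepG2 CAGA-GFP in 1% FBS DMEM, stimulated with 500 pg/mL TGF-beta after compound addition. %Activity was normalised to no-cell wells (complete cell-killing) and DMSO (no toxicity), and curves were fitted and classified.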
TGFb SMAD3 inh = inhibitors of TGF-b signaling; Potency, µM (doses to about 46.1 µM), for the others: at the highest dose activity, negative = inhibition, most hits filed as inhibitors; AID 588855; HepG2 CAGA-GFP TGF-b/SMAD3 reporter, GFP fluorescence, 18 h; TGF-beta stimulated, 500 pg/mL final; 1.2% of 410,000 active; further: on the % scale 0 is the no-effect control and ±100 the full control effect; nearly all actives have a fitted effect of over 65% in size
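HEPG2 CAGA-GFP, 1000 cells/well; 2 h settle, 37 C; cpd via pin tool; TGF-b 500 pg/mL final; 18 h, 37 C; GFP imaging ex488/em500-530; %Activity normalised to -TGF-b and +DMSO controls; CRC fit, curve class.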
A549 tox = A549 cytotoxicity, counter-screen for Nrf2 inhibitors; A549 ARE-Fluc cells, CellTiter-Fluor viability, 18-24 h; Potency, µM (doses to about 46 µM), for inactives: at the highest dose activity change, negative = cytotoxicity, actives largely listed as inhibitors; 0.16% of 390,000 active; further: on the % scale 0 is the no-effect control and ±100 the full control effect
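A549 ARE-Fluc cells in 5% FBS OPTI-MEM, 5000 cells/well, rested 2 h then exposed to compounds in concentration-response for 18-24 h at 37 °C. Viability by CellTiter-Fluor fluorescence (Ex 405/Em 525) after 30 min; luciferase luminescence (BugLite, 15 min, RT) read afterwards.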
Nrf2 block = Nrf2 pathway inhibition. Potency, µM (titrated, usually from 46 µM), without a hit: top-dose activity change, negative = inhibition, usual class: inhibitors. AID 504444. 2.1% of 360,000 active. A549 ARE-Fluc reporter, luciferase luminescence, 18-24 h; further: on the % scale 0 is the no-effect control and ±100 the full control effect; nearly all actives have a fitted effect of over 60% in size
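Two sequential reads on A549 ARE_Fluc cells exposed to compound for 18-24 h: a CellTiter-Fluor fluorescence read for viability, then a luciferase luminescence read for Nrf2/ARE activity.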
ATXN2 expr inh = inhibitors of ATXN2 expression; AID 1745845; Potency, µM (top dose mostly 57 µM), for inactives: at the highest dose activity change, negative = inhibition, usual class: inhibitors; 0.72% of 360,000 active; HEK-293 ATXN2-luciferase reporter, luminescence, 24 h; further: on the % scale 0 is the no-effect control and ±100 the full control effect; nearly all actives have a fitted effect of over 55% in size
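ATXN2-luciferase reporter cells (luciferase flanked by upstream and downstream ATXN2 gene portions) were treated 24 h at 37 °C with compounds at up to 57 uM. SteadyGlo luminescence gave expression; GF-AFC fluorescence gave viability.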
Starred values were filed as active, the others as inactive. The call rests on the fitted dose curve; in most records, active means well fitted curve in the direction sought with a large enough effect; inconclusive means small, poorly fitted or top-dose-only effect, or another doubt; inactive means no such curve, though single readings can be large; an effect the other way counts as inactive or inconclusive. Potency means the concentration at half of the fitted maximal effect.

COc1ccccc1-c1nnc(NC(=O)c2ccc(S(=O)(=O)N(C)Cc3ccccc3)cc2)o1 was read as ATXN viability inconclusive, HepG2 tox -24%, TGFb SMAD3 inh -1%, A549 tox -18%, Nrf2 block 5.8µM* and ATXN2 expr inh inconclusive.
Screening CC1CCc2c(sc3ncn(CC(=O)N4CCCCC4)c(=O)c23)C1 (stereo unspecified) returned HepG2 tox -3%, TGFb SMAD3 inh inconclusive, A549 tox -1% and Nrf2 block -13%.
CC(C)(C)c1ccc(Cn2cnc3c(cnn3C(C)(C)C)c2=O)cc1 was read as HepG2 tox -18% and TGFb SMAD3 inh 7%.
Screening Cc1nc2c(OCc3cccc(Cl)c3)cccn2c1N(C)Cc1cccs1 returned ATXN viability inconclusive, HepG2 tox 11µM*, TGFb SMAD3 inh inconclusive and ATXN2 expr inh inconclusive.
Screening O=C(Nc1ccccc1[N+](=O)[O-])c1cccnc1Cl returned ATXN viability inconclusive, HepG2 tox 18%, TGFb SMAD3 inh -3%, A549 tox -6%, Nrf2 block 14% and ATXN2 expr inh 5%.
`CC(C)(C)c1ccc(S(=O)(=O)N2CCC(c3ccncc3)CC2)cc1` gave ATXN viability inconclusive, HepG2 tox -69%, TGFb SMAD3 inh 2.8µM*, A549 tox inconclusive and ATXN2 expr inh inconclusive.
For COc1ccc2c(c1)c1c(c(=O)n(-c3ccccc3C)c(=O)n1C)n2C the results were ATXN viability inactive, HepG2 tox 6%, TGFb SMAD3 inh 12%, A549 tox -7%, Nrf2 block 4% and ATXN2 expr inh -2%.
For c1ccc(-c2ccc(-c3csc4ncnc(Sc5nnnn5-c5ccccc5)c34)cc2)cc1 the results were HepG2 tox -11% and TGFb SMAD3 inh inconclusive.
Screening O=C(NCc1ccccc1)n1cc(P(=S)(c2ccccc2)c2ccccc2)c2ccccc21 returned A549 tox 1% and Nrf2 block 8%.
Screening CCn1c(SCCOc2ccc(OC)cc2)nnc1C(CO)NC(=O)c1ccc(OC)cc1 (stereo unspecified) returned ATXN viability inconclusive, HepG2 tox -22%, TGFb SMAD3 inh -16%, A549 tox -15%, Nrf2 block -12% and ATXN2 expr inh -16%.
O[C@H]1C[C@H](c2ccc(Cl)cc2)N(CC2CCCCC2)C[C@@H]1n1cc(C2CC2)nn1 was read as ATXN viability 35µM*, HepG2 tox 16µM*, TGFb SMAD3 inh inconclusive and ATXN2 expr inh inconclusive.
CCOc1ccc(-n2c(C)cc(/C=C3/C(=N)N4C(=NC3=O)SN=C4S(C)(=O)=O)c2C)cc1 was read as ATXN viability inconclusive, HepG2 tox 6%, TGFb SMAD3 inh -10%, A549 tox inconclusive and Nrf2 block 4.6µM*.
C=CCn1c(COc2cccc(C)c2C)nnc1SCC(=O)N1CCN(c2ccccc2)CC1 was read as ATXN viability inactive, HepG2 tox -69%, TGFb SMAD3 inh 4.5µM*, A549 tox inconclusive, Nrf2 block 16µM* and ATXN2 expr inh inconclusive.
For CCCOc1ccc(NC(=O)C2CC(=O)N/C(=N/N=C(C)/C=C/c3ccc(N(C)C)cc3)S2)cc1 (stereo unspecified) the results were ATXN viability inactive, HepG2 tox -14%, TGFb SMAD3 inh -17%, A549 tox inconclusive, Nrf2 block inconclusive and ATXN2 expr inh 40%.
Screening COc1cc(CNC(=O)c2cnc3c(-c4cccc(C)c4)c(C)nn3c2C)cc(OC)c1OC returned HepG2 tox -10%, TGFb SMAD3 inh -10%, A549 tox 0% and Nrf2 block 21µM*.
For COc1ccc2[nH]c3c(c2c1)CCN1C(=O)C(CC(=O)NCCc2ccccn2)C[C@H](C(=O)N2CCCCC2)[C@@]31CCc1ccccc1 (stereo partly specified) the results were ATXN viability inactive, HepG2 tox 2%, TGFb SMAD3 inh inconclusive, A549 tox -27%, Nrf2 block 21µM* and ATXN2 expr inh -1%.
Screening Cc1c(N2C(=O)/C(=C\c3ccc(N(C)C)cc3)N(C)C2=S)c(=O)n(-c2ccccc2)n1C returned ATXN viability inconclusive, HepG2 tox -16%, TGFb SMAD3 inh 18%, A549 tox 15µM*, Nrf2 block -9% and ATXN2 expr inh 2%.
`Cc1cc(C)cc(NC(=O)C2CCN(S(=O)(=O)c3ccc4c(c3)NC(=O)C(C)S4)CC2)c1` (stereo unspecified) gave ATXN viability inconclusive, HepG2 tox -19%, TGFb SMAD3 inh inconclusive, A549 tox -16%, Nrf2 block -16% and ATXN2 expr inh -38%.
Cn1c(C(=O)N2CCN(c3ccc(Cl)cc3)CC2)cc2c(=O)[nH]c3ccccc3c21 was read as ATXN viability inactive, HepG2 tox -28%, TGFb SMAD3 inh -11%, A549 tox -27%, Nrf2 block inconclusive and ATXN2 expr inh -20%.
`CCNC(=O)c1sc(=S)n(-c2ccc(C)cc2)c1N` gave ATXN viability inactive, HepG2 tox -12%, TGFb SMAD3 inh -1%, A549 tox -1%, Nrf2 block -8% and ATXN2 expr inh 3%.
Screening COc1cccc(CN(C)C(=O)c2ccc(OCC(=O)Nc3cccc(C(F)(F)F)c3)c(OC)c2)c1 returned ATXN viability inactive, HepG2 tox -63%, TGFb SMAD3 inh -26%, A549 tox inconclusive, Nrf2 block 4.6µM* and ATXN2 expr inh inconclusive.
`Cc1ccc(/C=N/Nc2nncn2N)cc1` gave ATXN viability inactive, HepG2 tox inactive, TGFb SMAD3 inh 11µM*, A549 tox -3%, Nrf2 block -18% and ATXN2 expr inh -12%.
For COC(=O)c1c(NC(=O)CSc2nnc(C)c(=O)[nH]2)sc(C)c1C the results were ATXN viability inactive, HepG2 tox -2%, TGFb SMAD3 inh -3%, A549 tox 0%, Nrf2 block -1% and ATXN2 expr inh -6%.
For NS(=O)(=O)c1ccc(CCNC(=O)CN2CCC(Cc3ccccc3)CC2)cc1 the results were ATXN viability inactive, HepG2 tox -21%, TGFb SMAD3 inh -9%, A549 tox -10%, Nrf2 block 21µM* and ATXN2 expr inh -24%.
